# Screens: PubChem, National Center for Advancing Translational Sciences (NCATS)
# Sampled rows, rich in hits. Any-hit rate of the full collection: about 21%.
# Cycloheximide cs – affects cycloheximide protein synthesis inhibition readout, counter-screen; cell reporter, cycloheximide protein synthesis inhibition counterscreen; max response, %; 300,000 compounds, 12% hits; in the data active = max response mostly above about 13%, no sharp cut-off; inactive = mostly below about 14%; note: read at 38.3 µM for the half of the compounds with a filed dose; 0% is about no effect
# Pf growth 96h – P. falciparum growth inhibition at 96 hour, primary screen for plastid delayed-death inhibitors; P. falciparum luciferase reporter growth, 96 h; Potency, µM (highest dose often 28.7 µM), for inactives: at the top dose activity change, negative = inhibition, actives largely listed as inhibitors; 320,000 compounds, 6.9% hits; note: potency is the fitted concentration of half-maximal effect; % is set by controls: 0 for no effect and ±100 for the full control effect
#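 Cell-based qHTS: luciferase-tagged P. falciparum in erythrocytes (2% hematocrit, 0.05% parasitemia final) incubated with compounds for 96 hours, 37 C, 5% CO2; luciferase detection reagent then added and luminescence measured.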
# NS1 function inh – blocks influenza NS1 protein function | 270,000 compounds, 0.4% hits | AID 2326 | Potency, µM (doses to about 46.1 µM), inactives show at the highest dose activity, positive = more growth; calls by dose curve; note: potency is the fitted concentration of half-maximal effect; actives are rising curves; nearly all actives have a fitted effect of over 50% in size
#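 S. cerevisiae expressing influenza A NS1, grown in glucose, washed, then diluted 1:100 into pH 6.0 -URA galactose medium with 23 nl compound. Growth recovery read as OD600; NS1-free strain serves as control.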
# Pf growth 48h – inhibits P. falciparum growth in the first generation, 48 h. AID 504832. Potency, µM (titrated, usually from 28.7 µM), without a hit: at the highest dose activity change, negative = inhibition, usual class: inhibitors. 310,000 compounds, 5.9% hits. P. falciparum luciferase growth in erythrocytes, 48 h; note: potency is the fitted concentration of half-maximal effect; % is set by controls: 0 for no effect and ±100 for the full control effect
#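 Erythrocytes infected with P. falciparum carrying an integrated firefly luciferase reporter (2% hematocrit, 0.1% parasitemia final) were exposed to compounds in RPMI 1640 with 0.5% Albumax at 37 C, 5% CO2. Growth inhibition was scored as reduced luminescence.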
# Shiga inhibitor – blocks Shiga toxin action in Vero cells; AID 2315; inhibition, % at 38.7 µM; Vero cells, Shiga toxin protein synthesis inhibition reporter; 290,000 compounds, 9.2% hits; in the data active = inhibition mostly above about 28%, no sharp cut-off; inactive = mostly below about 43%; note: 0% is about no effect
# * marks the source's active call; other numbers are inactive results; i = inactive; ? = inconclusive; . = not tested or not shown; [ ] = another dose, or the depositor's remark. Unless noted, calls come from the whole dose curve; as a rule, active = well fitted inhibition curve with a large enough effect; inconclusive = small, poorly fitted or top-dose-only effect, or another doubt; inactive = no such curve, though single readings can be large or run the other way.
SMILES,Cycloheximide cs,Pf growth 96h,NS1 function inh,Pf growth 48h,Shiga inhibitor
Cc1cc2c(s1)c1cnn(Cc3ccccc3Cl)c(=O)c1n2C,12,.,.,.,9
O=C1CN(C(=O)/C=C/c2ccco2)c2ccccc2N1,8,13%,9%,0%,22
Nc1c2c(nn1-c1ccccc1)CCC2,1,17%,8%,15%,20
COc1cc(NC(=O)CCCC(=O)OCC(F)(F)C(F)F)nc(OC)n1,-2,11%,-38%,.,-9
CCOc1ccc(S(=O)(=O)N2CCN=C2c2ccccc2)cc1,-2,?,5%,-1%,-3
CCOc1ccc2c(c1)OC(c1ccccc1)(C(F)(F)F)NC2=O (stereo unspecified),-4,0.23µM*,21%,1.7µM*,-4
C[C@H](NS(=O)(=O)c1ccc2c(c1)OCCCO2)C(=O)N1CCN(c2ccc(F)cc2)CC1,.,?,.,-17%,.
NS(=O)(=O)c1ccc(O)c(N2C(=O)c3cccc4c(C(=O)O)ccc(c34)C2=O)c1,11,15%,4%,25%,55
CCOc1cc(/C=C2\N=C(SC(C)C(N)=O)N(c3ccc(OC(F)F)cc3)C2=O)ccc1O (stereo unspecified),1,1.2µM*,15%,47%,-7
O=C(NC(=S)NC1CCCCC1)c1ccccc1,48*,?,-23%,?,99*
CCN(CC)CCCNC(=O)c1cn(CC)c2ccc(S(=O)(=O)N(C)C3CCCCC3)cc2c1=O,-2,21%,-8%,?,-4
O=C(CSc1ncccc1-c1nc2ccccc2[nH]1)N1CCCCC1,34*,?,-8%,-6%,79*
Cc1cc(NC(=O)C(C)C)n(-c2nc3ccccc3s2)n1,31*,63%,.,48%,69*
CCOC(=O)C1=C(C)NC(=S)NC1c1ccsc1 (stereo unspecified),-3,11%,2%,-15%,17
CC(=O)Nc1sc(/C(C#N)=C\c2cccc(Cl)c2)nc1-c1ccc(C)cc1,1,?,4%,1%,-13
O=C1C2CC=CCC2C(=O)N1n1cnnc1 (stereo unspecified),-8,23%,5%,8%,-10
Cc1cc(O)c(C(=O)Cc2csc(C)n2)c(O)c1,39*,?,-9%,?,83*
O=c1[nH]c(C2CCN(S(=O)(=O)c3ccccc3)CC2)nc2c1nnn2Cc1ccccc1,-2,72%,6%,?,20
CCCC12CN3CCN(CC(C3)/C1=N\NC(=O)c1ccccc1N)C2,25*,10%,3%,23%,38*
Cc1ccc(S(=O)(=O)Oc2ccc(/C=N/NC(=O)c3cccnc3)cc2)cc1,12,14%,4%,14%,14
NC(=O)c1ccccc1NC(=O)Nc1cccc(Cl)c1,21*,34%,5%,24%,45*
COc1ccc(-c2nnc(NC(=O)C(C)C)s2)c(OC)c1,21*,52%,4%,.,52
C/C(=N\NC(=O)c1cccc(O)c1)c1cccc(NC(=O)c2ccc(F)cc2)c1,41*,-12%,-6%,34%,68*
COc1ccccc1NC(=O)N1CCCC(c2nc3c(nnn3Cc3ccc(C)cc3)c(=O)[nH]2)C1 (stereo unspecified),-3,-6%,2%,9.3µM*,-10
Cc1ccc(CNc2ccc(CNc3ncn[nH]3)cc2)cc1,15*,-16%,14%,.,36
SMILES,Cycloheximide cs,Pf growth 96h,NS1 function inh,Pf growth 48h,Shiga inhibitor
c1ccc(Nc2c3c(nc4ncnn24)CCC3)cc1,-9,12µM*,-7%,-5%,-10
NC(=O)CN1C(=O)NC2(CCOc3ccccc32)C1=O (stereo unspecified),11,0%,5%,41%,-2
Cc1ccc2c(Cl)cc(Cl)c(OCC(=O)N3CCCC3)c2n1,35*,28%,.,10%,67*
COc1ccc(/C=C/C(=O)NC(=S)NNC(=O)c2cccnc2)cc1OC,2,30%,12%,-3%,32
O=C(NNc1nc2c(F)cccc2s1)c1ccc(F)cc1,12,?,.,?,9
COc1ccc(CCNC(=O)c2ccccc2NC(=O)C2=C(C)OCCS2)c(OC)c1,4,?,0%,?,-8
